{
  "source": "PubChem BioAssay (Tox21)",
  "note": "Records with an inconclusive call do not appear. Where a call stands in place of a potency, no number is given. Active and inactive are the calls of the source. The call rests on the fitted dose curve; in most records, active means well fitted cell-killing curve with a large enough effect in the repeat runs; inconclusive means weak or mixed curves, or effect the other way; inactive means no such curve, though single readings can be large or run the other way.",
  "data": [
    {"assay": "qHTS assay for small molecule activators of the heat shock response signaling pathway - cell viability counter screen (AID 743209); further: nearly all actives have a fitted effect of over 50% in size", "details": "HSE-bla HeLa viability, CellTiter-Glo luminescence, 5 h; series mostly up to 62.6 µM", "in_short": "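HSE-bla HeLa; 1500 cells/well; overnight 37 C, 5% CO2; compound 5 h 37 C; LiveBLAzer B/G substrate 2.5 h RT; CellTiter-Glo 30 min RT; luminescence.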", "values": [
      {"smiles": "O=[N+]([O-])c1ccc(CBr)cc1", "Potency": "inactive"},
      {"smiles": "CC(Cl)(Cl)[N+](=O)[O-]", "Potency": "inactive"},
      {"smiles": "CC(C)CP(=S)(S)CC(C)C", "Potency": "inactive"},
      {"smiles": "COC(=O)c1c(C(F)F)nc(C(F)(F)F)c(C2=NCCS2)c1CC(C)C", "Potency": "inactive"},
      {"smiles": "CCS(=O)(=O)C(C)(C)S(=O)(=O)CC", "Potency": "inactive"},
      {"smiles": "O=C1c2ccccc2C(=O)c2ccccc21", "Potency": "inactive"},
      {"smiles": "COC(=O)c1ccccc1S(=O)(=O)NC(=O)Nc1nc(C)cc(C)n1", "Potency": "inactive"},
      {"smiles": "CCCCc1c(C)nc(NCC)[nH]c1=O", "Potency": "inactive"},
      {"smiles": "CCOP(=S)(OCC)Oc1nc(Cl)n(C(C)C)n1", "Potency": "inactive"},
      {"smiles": "CCC1(c2ccccc2)C(=O)NC(=O)NC1=O", "Potency": "inactive"},
      {"smiles": "Nc1cc2c3c(c1)C(c1ccccc1)=N[C@@H](NC(=O)c1cccnc1)C(=O)N3CC2", "Potency": "inactive"},
      {"smiles": "CC(C1CC1)C(O)(Cn1cncn1)c1ccc(Cl)cc1", "note": "(stereo not drawn)", "Potency": "inactive"},
      {"smiles": "C1CCC(C2CCCCC2)CC1", "Potency": "inactive"},
      {"smiles": "C#CCN1C(=O)COc2cc(F)c(N3C(=O)C4=C(CCCC4)C3=O)cc21", "Potency": "inactive"},
      {"smiles": "COc1cc(OC)nc(Oc2cccc(Oc3nc(OC)cc(OC)n3)c2C(=O)O)n1", "Potency": "inactive"},
      {"smiles": "CCC(C)(C)c1cc(-n2nc3ccccc3n2)c(O)c(C(C)(C)CC)c1", "Potency": "inactive"},
      {"smiles": "[Cl][Sn]([Cl])([Cl])[Cl]", "Potency": "inactive"},
      {"smiles": "CNC(=O)Oc1c(C(C)(C)C)cc(C)cc1C(C)(C)C", "Potency": "inactive"},
      {"smiles": "CSc1nc(N=[N+]=[N-])nc(NC(C)C)n1", "Potency": "inactive"},
      {"smiles": "Cc1ncsc1CCCl", "Potency": "inactive"},
      {"smiles": "CCCSC(=O)Cl", "Potency": "inactive"},
      {"smiles": "COC(=O)C(C)Oc1ccc(Oc2ccc(Cl)cc2Cl)cc1", "note": "(stereo not drawn)", "Potency": "inactive"},
      {"smiles": "CCOC(=O)CP(=O)(OCC)OCC", "Potency": "inactive"}
    ]}
  ]
}
